Source: the supplement of paper PMC6555819

Key:
Experiment in all cases: PBM binding z-score (relative to random genomic background probes); higher = stronger binding; sequences stand for … in GC…GCGATTGACAGCGTAGAATGAAGG
[1] = test system: FXR:RXRa (NR concentration 270 nM, RXRa partner concentration 90 nM)
How it was run: (§1)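 Ligand-free nuclear receptor dimers were bound for 1 h to custom Agilent 4×180K protein-binding microarrays. Detection used antibodies against each partner (one per run). Binding z-scores rest on regression-normalized fluorescence, with random background probes as the reference.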

[2] = test system: LXRa:RXRa (NR concentration 270 nM, RXRa partner concentration 90 nM)
How it was run: as §1

[3] = test system: LXRa homodimer (NR concentration 270 nM)
How it was run: as §1

[4] = test system: LXRb:RXRa (NR concentration 270 nM, RXRa partner concentration 90 nM)
How it was run: as §1

[5] = test system: LXRb homodimer (NR concentration 270 nM)
How it was run: as §1

[6] = test system: PPARa:RXRa (NR concentration 270 nM, RXRa partner concentration 90 nM)
How it was run: as §1

[7] = test system: PPARg:RXRa (NR concentration 180 nM, RXRa partner concentration 90 nM)
How it was run: as §1

[8] = test system: PPARg:RXRa 270nM:90nM, anti-RXR (NR concentration 270 nM, RXRa partner concentration 90 nM)
How it was run: as §1

[9] = test system: PPARg:RXRa 30nM:10nM, anti-RXR (NR concentration 30 nM, RXRa partner concentration 10 nM)
How it was run: as §1

[10] = test system: PPARg:RXRa 90nM:30nM, anti-RXR (NR concentration 90 nM, RXRa partner concentration 30 nM)
How it was run: as §1

[11] = test system: PPARg:RXRa DBDmut IVT, anti-RXR (DBD mutation: RXRa K156A/R161A, NR concentration 270 nM, RXRa partner concentration 90 nM)
How it was run: as §1

[12] = test system: PPARg:RXRa IVT, anti-PPARg (NR concentration 270 nM, RXRa partner concentration 90 nM)
How it was run: as §1

[13] = test system: PPARg DBDmut:RXRa IVT, anti-PPARg (DBD mutation: PPARg1 K132A/R137A, NR concentration 270 nM, RXRa partner concentration 90 nM)
How it was run: as §1

[14] = test system: PPARg DBDmut IVT, anti-PPARg (DBD mutation: PPARg1 K132A/R137A, NR concentration 270 nM)
How it was run: as §1

[15] = test system: PPARg homodimer (NR concentration 180 nM)
How it was run: as §1

[16] = test system: PXR:RXRa (NR concentration 270 nM, RXRa partner concentration 90 nM)
How it was run: as §1

[17] = test system: PXR homodimer (NR concentration 270 nM)
How it was run: as §1

[18] = test system: RARa:RXR (NR concentration 270 nM, RXRa partner concentration 90 nM)
How it was run: as §1

[19] = test system: RARa homodimer (NR concentration 270 nM)
How it was run: as §1

[20] = test system: RARb:RXRa (NR concentration 270 nM, RXRa partner concentration 90 nM)
How it was run: as §1

| Sequence | PBM binding z-score [1] | PBM binding z-score [2] | PBM binding z-score [3] | PBM binding z-score [4] | PBM binding z-score [5] | PBM binding z-score [6] | PBM binding z-score [7] | PBM binding z-score [8] | PBM binding z-score [9] | PBM binding z-score [10] | PBM binding z-score [11] | PBM binding z-score [12] | PBM binding z-score [13] | PBM binding z-score [14] | PBM binding z-score [15] | PBM binding z-score [16] | PBM binding z-score [17] | PBM binding z-score [18] | PBM binding z-score [19] | PBM binding z-score [20] |
| --- | --- | --- | --- | --- | --- | --- | --- | --- | --- | --- | --- | --- | --- | --- | --- | --- | --- | --- | --- | --- |
| ACTAGTTGGTCAGCTGAGGTCCCACACAATTCGG | 0.639 | -0.375 | -0.16 | -0.219 | 0.179 | -0.1 | 0.275 | -0.102 | -0.52 | -0.3 | 0.847 | 1.02 | -0.38 | 1.01 | 0.419 | 0.0973 | -0.424 | 0.479 | -0.0479 | 0.921 |
| ACAGACAGGTGATGAAGGAAACTCAGGCTATCAT | 0.101 | -0.0621 | -0.0645 | -0.383 | -0.211 | 0.0161 | 0.66 | -0.12 | 0.224 | -0.159 | -0.00583 | 0.186 | 0.678 | 0.42 | 0.36 | -0.196 | 0.0696 | 0.162 | 0.228 | 0.275 |
| TCTTGTAGATCAAGCAGGTTAAGAGAGCCTGAGT | 0.126 | 0.03 | -0.729 | 0.145 | -0.665 | 0.53 | -0.372 | 0.87 | 2.06 | 1.55 | 1.44 | 0.423 | -0.603 | -0.0222 | -0.58 | 0.103 | -0.227 | -0.116 | -0.124 | 0.0485 |
| CTCGGAAGGTCGTGCTCAGGTGAGTATACCAAAC | 1.88 | 1.55 | -0.00824 | 1.29 | -0.534 | 2.79 | 0.376 | 1.25 | 0.069 | 0.755 | 0.012 | 0.881 | -0.0386 | -0.266 | 0.944 | 1.55 | -0.228 | 2.36 | -0.507 | 2.5 |
| TCTAGTTGGTCAAAGATCACACACTCGAAATGCG | 1.08 | 0.894 | 0.461 | 1.25 | 0.389 | 3.18 | 5.95 | 6.52 | 5.72 | 6.88 | 2.51 | 2.84 | 1.33 | 1.22 | 1.93 | 1.07 | 0.547 | 1.77 | 0.928 | 1.3 |
| CCAGACAGGTGAAAGGTAACTCAGTCTGGTACGC | 0.692 | 0.861 | -0.121 | 1.01 | -0.274 | 3.53 | 6.06 | 5.9 | 4.26 | 6.73 | 2.07 | 3.2 | 0.403 | -0.0766 | 1.36 | 0.838 | 0.027 | 1.99 | 0.208 | 1.4 |
